# A selection: hits, their analogues and other compounds. The true share with any hit is near 1.6%.
# PABP FP inh: blocks human PABP binding to poly(A) RNA. P11940. fluorescence polarization. inhibition, % at 35 µM. 1% of 290,000 active. AID 2014;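 further: calls also rest on retests at 20 µM and on dose response follow-up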
# eIF4E-4G inh: eIF4E/eIF4G interaction inhibition in translation initiation; 0.37% of 220,000 active; inhibition, % at 21.7 µM; AID 782; TR-FRET eIF4E-eIF4GI(517-606) binding, 2 h; P63073+Q04637;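 active means inhibition above about 30%, limit read from the data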;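 further: 0% = full FRET control wells and 100% = background wells lacking eIF4GI fragment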
# PERK inh: blocks human PERK kinase; Q9NZJ5; CHO PERK-DD fusion, SEAP luminescence translation reporter; inhibition, % at 5.6 µM; 0.17% of 220,000 active;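 active means inhibition above the mean inhibition of all tested compounds plus 3 SD, set separately per screening campaign, cut at about 2.9% in these data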;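 further: PERK kinase domain activated by AP20187 dimerizer at 100 nM; 0% = DMSO with dimerizer and 100% = rapamycin at 8.4 µM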
# PABP1 MLLE inh: blocks PAM2 peptide binding to the PABP1 MLLE domain; P11940; GST-MLLE / FITC-PAM2 fluorescence polarization; inhibition, % at 20 µM; 0.36% of 360,000 active; in the data active means inhibition above about 35%, passing the limit was not always enough;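 further: plate controls were DMSO wells with GST-MLLE for no effect and wells lacking GST-MLLE protein for full effect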
# eIF4H inh: inhibitors of RNA binding by human eIF4H. eIF4H fluorescence polarization binding assay. 0.94% of 290,000 active. inhibition, % at 35 µM;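 further: calls also rest on retests at 20 µM and on dose response follow-up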
# Active calls of the source: *; ? = inconclusive; nt = no result given; + = active, no number; ! = not active in a repeat; [ ] = dose if it differs, or a comment. Unless noted, how the calls were made is not given here.
SMILES,PABP FP inh,eIF4E-4G inh,PERK inh,PABP1 MLLE inh,eIF4H inh
C=CCn1c(O)c(N=NC(=S)Nc2cccc(C)c2)c2ccccc21,4,4,-2,42*,5
CCn1nc(C)c(/C=N/NC(=O)Cn2nnnc2N)c1C,8,1,1,-11,0
N#C/C(=N\Nc1ccc(S(=O)(=O)N2CCCCC2)cc1)C(N)=S,-9,15,1,11,-5
CCCSC1=C(C#N)C(c2ccc(O)c(OC)c2)CC(=O)N1 (stereo not drawn),2,-3,1,4,-1
O=c1[nH]c(SCc2n[nH]c(=S)n2-c2ccccc2)nc2sc3c(c12)CCC3,10,4,0,16,8
Cc1ccc(CNC(=O)c2ccc(-n3cccc3)cc2)cc1,6,38*,-1,-12,72
CCc1csc(CNC(=O)C2CCC(=O)N(Cc3cccc(OC)c3)C2)n1 (stereo not drawn),nt,nt,nt,5,nt
CC[n+]1c(/C=C/c2ccc(OC)c(OC)c2)ccc2ccccc21,59*,nt,nt,-141,1
CCOc1ccc(NC(=S)N=Nc2c(O)[nH]c3ccccc23)cc1,-6,0,0,38*,9
CCCC1Nc2ccc(C(=O)O)cc2C2C=CCC12 (stereo not drawn),3,9,1,28,96
CC(=O)c1c(C)nc(-c2ccc(Cl)cc2)nc1N,4,15,0,9,10
CCCCc1c(C)nc(N2CCCC2)[nH]c1=O,-2,-3,2,1,65*
COc1cccc(CN2CCNC(=O)C2CC(=O)NCc2cn3ccccc3n2)c1OC (stereo not drawn),38*,-3,3.0*,15,86*
COc1ccc(NS(=O)(=O)c2ccc3c(c2)[C@H]2C=CC[C@H]2[C@@H](c2ccc(C(=O)O)cc2)N3)cc1,82*,nt,nt,-45,97*
O=C(COC(=O)/C=C/c1ccco1)NCc1ccccc1Cl,22,0,1,4,-2
COC(=O)c1cccc(NC(=O)CCCN2C(=O)NC3(CCCC3)C2=O)c1,nt,nt,nt,-7,nt
CCCn1c(SCC(=O)N(CC)CC)nnc1-c1ccncc1,-7,5,3,10,-4
Cc1ccccc1-c1noc(-c2ccccc2F)n1,8,-11,-1,6,11
CCN(CC)S(=O)(=O)c1ccc(NS(=O)(=O)c2ccc(O)c([N+](=O)[O-])c2)cc1,-3,2,1,4,-3
COC(=O)C1C2C=CC3(CN(C(C)c4ccc(OC)cc4)C(=O)C13)O2 (stereo not drawn),54*,-12,2,-2,+
Cc1c(C(=O)O)sc2nc(SCC(=O)Nc3ccc(S(=O)(=O)NC(C)(C)C)cc3)[nH]c(=O)c12,2,1,0,2,0
COc1ccc(/C=C/C(=O)N/C(=C\c2ccco2)C(=O)NCCc2nc3ccccc3[nH]2)cc1,-6,1,-1,-31,-8
CCOc1cc(/C=C2/C(=O)ON=C2C)ccc1OCc1ccccc1,8.1*,1,0,nt,?
C=CCN1C=C2C(=O)C(C)(OC(=O)CC)C(=O)C=C2C=C1CCCC (stereo not drawn),42*,97*,nt,23,83
CC1CN(c2nc3ccccc3nc2C(C#N)C(=O)NCc2ccc3c(c2)OCO3)CC(C)O1 (stereo not drawn),94*,-4,0,-29,89
SMILES,PABP FP inh,eIF4E-4G inh,PERK inh,PABP1 MLLE inh,eIF4H inh
COc1ccc(NC(=O)c2cccc(S(=O)(=O)N3CCOCC3)c2)cn1,70*,2,-1,19,73*
CCCn1c(C)cc(C(=O)CN2C(=O)c3cccc(N)c3C2=O)c1C,95*,-1,-1,12,85*
O/N=C/c1ccc2ccccc2n1,-1,0,0,-2,1
O=C1OC(c2cccs2)=N/C1=C/c1ccc(-c2cccc(C(=O)O)c2)o1,+,36*,1,-87,89
CC(C)(C)C1CCC(=NNc2nc3ccccc3[nH]2)CC1 (stereo not drawn),51*,0,-1,-18,13
CC1(C(=O)NS(=O)(=O)c2cccc(F)c2)CCN1C(=O)CCc1ccc(Cl)cc1Cl (stereo not drawn),nt,nt,nt,4,nt
CCOc1ncccc1C(=O)Nc1ccc(OC)c(S(=O)(=O)N2CCOCC2)c1,nt,nt,nt,3,nt
c1ccc2[nH]c(-c3ccnc4ccccc34)nc2c1,29,49*![fluorescence artefact?],0,13,2
CNC(=O)NC(=S)NC(=O)c1ccccc1Cl,-9,-6,1,34,-6
O=C(O)CCCN1C(=O)/C(=C/c2ccc(-c3nc4ccccc4s3)o2)SC1=S,+,0,1,-71,?
CN(CCn1ccnc1)C(=O)CC1C(=O)NCCN1Cc1ccccc1C(F)(F)F (stereo not drawn),6,1,0,8,15
CCOc1cc(/C=C2\C(=N)N3N=C(C)SC3=NC2=O)ccc1OCCOc1cccc(OC)c1,-4,nt,nt,5,-3
Cc1nc(SCN2C(=O)c3ccccc3C2=O)n[nH]1,9,1,-1,30,-10
COc1cccc(C(=O)NCc2ccc3[nH]c(C)cc3c2)c1,5,-3,1,38*,6
O=C(Nc1nc(-c2ccccc2)cs1)c1ccco1,-1,66*,-2,-9,3
C=CCOn1c(=O)c(-c2cc3ccccc3o2)[n+]([O-])c2ccccc21,47*,3,0,1,58*
CC1CCC(C(C)C)C(OCC(O)CN2CCCC(C)C2)C1 (stereo not drawn),10,-2,0,4,-2
Cc1csc(N/N=C/c2ccc(O)c([N+](=O)[O-])c2)n1,23*,15,1,-27,68*
CCCCn1c(N)c(C(=S)NC(=O)CC(C)(C)C)c(=O)n(C)c1=O,7,-9,1,48*,-1
Cc1cc(C)nc(SCC(=O)Nc2ccccc2[N+](=O)[O-])n1,1,9,0,-2,-5
COc1cccc(C(=O)C2CCCN(Cc3cccc(-n4cccn4)c3)C2)c1 (stereo not drawn),-3,2,-1,1,0
Oc1[nH]c(=S)sc1/C=C1\C(c2ccccc2)=Nc2ccccc21,7,1,0,-138,57*
C#CCOCCOCCOCCNc1nc(N2CCN(C(=O)C([C@@H](C)O)n3cc([C@@H](N)CCCCN)nn3)CC2)nc(N2CCN(C(=O)[C@H](CCC(=O)O)n3cc([C@@H](N)[C@H](C)CC)nn3)CC2)n1 (stereo partly drawn),nt,nt,nt,2,nt
Oc1ccc(/C=N/NC(=S)Nc2cccnc2)cc1,1,4,1,38*,-5
O=c1c2ccccc2nnn1CSc1nc2ccccc2[nH]1,-3,2,-1,-7,-5
SMILES,PABP FP inh,eIF4E-4G inh,PERK inh,PABP1 MLLE inh,eIF4H inh
CCOc1ccc(S(=O)(=O)NCC2(N3CCCCC3)CCCCC2)cc1,nt,nt,nt,0,nt
COc1ccccc1C(=O)N=Nc1c(O)[nH]c2ccc([N+](=O)[O-])cc12,-4,10,1,-2,-5
CCOCC(=O)Nc1ccc(S(=O)(=O)NCCc2ccccc2)cc1,6,-1,0,-7,-4
COc1nccnc1NS(=O)(=O)c1ccc(NC(=S)NC(=O)/C=C/c2ccccc2)cc1,8,-2,0,45*,1
CCNc1nc2[nH]c(=O)c3c(c2s1)OC(N)=C(C#N)C3c1ccc(C)cc1 (stereo not drawn),80*,-7,1,-8,?
O=C(N/N=C/c1ccc([N+](=O)[O-])o1)C(=O)Nc1ccc(C(=O)O)cc1,62*,1,0,5,83*
